# The campaign covered roughly 290,000 compounds. About 3,000 (1%) were called active. The list comes from a sample in which actives are over-represented; it also holds similar structures and randomly drawn compounds. Unmarked numbers belong to inactive results. Rule as the data show it: active = inhibition mostly above about 36% (no sharp cut-off); inactive = mostly below about 34%.
# Assay: NOD1 signaling inhibitors, primary screen, cell-based, luminescence, uHTS (AID 1578);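 also: HEK-293T reporter cells stimulated with the NOD1 agonist gamma-tri-DAP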
# Conditions: NOD1-driven NF-kB luciferase reporter cells, at 4 µM, hits give high values
row,SMILES,inhibition
1,CSCCC(NC(=O)c1cccc(C)c1)C(=O)Nc1sccc1C(N)=O (stereo not given),68.6% (active)
2,Cc1ccc(C(=O)CC2(O)C(=O)N(C)c3ccccc32)s1 (stereo not given),-9.2%
3,CCOC(=O)c1ccc(-n2c(C)ccc2C)cc1,-10.6%
4,C=CCN(CC=C)C(=S)NC(=O)c1ccc(C)c(Br)c1,108% (active)
5,COc1ccc(OC)c2c(C)cc(N3CCN(C(=O)c4ccc(C)cc4)CC3)nc12,-12.9%
6,O=C(N/N=C/c1ccc(-c2ccccc2)o1)c1ccccc1O,-1.6%
7,CCC12CCCN3CCC4(C(=C(C(=O)OC)C1)Nc1ccccc14)C32 (stereo not given),-7.2%
8,O=C(CN1C(=O)c2ccccc2C1=O)Oc1ccc(Cl)cc1,-14.3%
9,O=C(NN1CCOCC1)c1ccc(Cl)cc1[N+](=O)[O-],-11.4%
10,O=C(O)c1ccc2c(=O)n3c(nc2c1)/C(=C/c1ccc(F)cc1)CC3,33.3% (active)
11,Cc1ccc2nc(NC(=O)CCCc3nc4ccccc4s3)sc2c1,-29%
12,CCOC1(OCC)N=C(N)C2(C#N)C(c3ccc(NC(C)=O)cc3)C12C#N (stereo not given),-12.4%
13,O=C(CCCN1C(=O)S/C(=C/C=C/c2ccccc2)C1=O)Nc1ccc(C(=O)O)cc1,-38%
14,COc1ccccc1N1CCN(C(=O)CSc2nc3ccccc3nc2N2CCCCC2)CC1,8.8%
15,CCOC(=O)c1[nH]ncc1CN1CCN(Cc2ccccc2)C(CCO)C1 (stereo not given),-20.2%
16,O=S(=O)(Nc1cccc(S(=O)(=O)N2CCCCCC2)c1)c1ccccc1,-11.7%
17,Oc1[nH]c2ccccc2c1N=NC(=S)NCC1CCCO1 (stereo not given),-1%
18,CN(C)c1ccc(/C=C/c2ccc3ccccc3n2)cc1,59.1% (active)
19,COc1ccc(CNc2cccc3[nH]c(C(F)(F)F)nc23)cc1OC,-14.9%
20,O=C(Nc1ccc(Cl)cc1)Nc1nnc(CSc2ccc(Cl)cc2)s1,-8.9%
21,CCCCn1c(NC(=O)c2ccccc2)c(C#N)c2nc3ccccc3nc21,88.5% (active)
22,O=C(O)c1ccc(NS(=O)(=O)c2cccc(C(=O)Nc3ccc(Br)cc3)c2)cc1,-13.1%
23,CCOC(=O)c1ccc(Cl)c(NC(=O)c2ccc(-c3ccccc3)cc2)c1,104% (active)
24,Cc1ccc(CSc2nccc(-c3c(C)nc4ccccn34)n2)cc1,27%

row,SMILES,inhibition
1,Cc1ccc(S(=O)(=O)NNC(=O)c2ccc(O)cc2)cc1,-14.1%
2,CC(CC(=O)Nc1ccc(S(=O)(=O)Nc2ncccn2)cc1)c1ccccc1 (stereo not given),-22.5%
3,O/N=C/c1ccccc1Oc1ccccc1,22.6%
4,COc1ccc(NC(=O)CSc2nnc(Cc3cccn3C)n2-c2ccc(OC)cc2)cc1,0.1%
5,COc1ccc(NC2CCCN(C(=O)CN3C(=O)c4ccccc4C3=O)C2)cc1OC (stereo not given),-24.8%
6,O=C(NCc1cn2ccccc2n1)c1ccc(Br)o1,-10.7%
7,O=S1(=O)CCOCCCN1Cc1ccccc1,-16.6%
8,Cc1cc(C2=NNC(=NC3CC3)SC2)c(C)n1Cc1ccco1,90.4% (active)
9,CCOc1ccc(S(=O)(=O)N(C)c2ccc(OCC(=O)NCCc3ccc(OC)cc3)cc2)cc1,-14%
10,Cc1nn(CCCC(=O)NC(C)c2ccccc2)c(=O)c2nn(-c3ccccc3)c(C)c12 (stereo not given),-16.8%
11,O=C(CSc1ccccc1)NC1=NCCS1,-5.2%
12,CC1=C(C(=O)OCc2ccccc2)C(c2ccccc2OC(F)F)NC(=O)N1 (stereo not given),11.1%
13,CSc1nncc(-c2ccc(F)cc2)n1,12.5%
14,O=C1N/C(=N/O)S/C1=C/c1cccc([N+](=O)[O-])c1,-24.9%
15,O=C(N/N=C/c1ccc(-c2cccc(C(F)(F)F)c2)o1)c1ccccc1Br,13.2%
16,CNC(=O)COC(=O)c1ccccc1Nc1ccccc1,-60.3%
17,COc1ccc(-c2c3c(cc(C)[n+]2[O-])oc2ccc(OC)cc23)cc1,-20%
18,Cc1ccc(C(=O)CSc2nnc3c4ccccc4nc(C(C)(C)C)n23)cc1,92.5% (active)
19,O=C(O)c1cccc(COc2ccccc2Cl)c1,97.2%
20,O=C1C2CCCN2C(c2ccc(F)cc2)N1c1cccc(Cl)c1 (stereo not given),-10.3%
21,CCNC(=O)C1CCCc2c1[nH]c1ccc(Cl)cc21 (stereo not given),-25.3%
22,COc1ccc(-c2c3c(nc4sc5c(=O)[nH]c(C)nc5c24)CCC3)cc1,-23.6%
23,CCCCN=C1NN=C(c2ccc3c(c2)OCCO3)CS1,14.8%
24,O=C(Nc1ccccc1NC(=O)c1ccc(F)cc1)c1ccc(F)cc1,5.1%

row,SMILES,inhibition
1,CCn1c2ccccc2c2nnc(SCCCn3c(=O)[nH]c4ccccc43)nc21,-22.4%
2,CC(C)CCOc1ccc(Cl)cc1CN1CCOCC1,-26.5%
3,COc1ccc(C2CC(c3cccs3)=NN2S(C)(=O)=O)cc1 (stereo not given),-18%
4,Cc1ccc(S(=O)(=O)N(C)C)cc1NC(=O)CN1C(=O)NC2(CCCCCC2)C1=O,-38.1%
5,O=C(Nc1ccc(C(=O)N2CCOCC2)cc1)Nc1cccc(Cl)c1,-21.7%
6,N=c1ccn(Cc2cccc(Cl)c2)cc1,8.9%
7,CCN1C(=O)/C(=c2\o/c(=C3\C=Cc4ccccc4N3CC)c(=O)n2CC)SC1=S,4.4%
8,O=C(Cn1nnc2ccccc21)N/N=C\c1cccs1,-35.5%
9,O=C(Nc1nc(-c2ccc(Br)cc2)cs1)c1cccnc1,-26.9%
10,CC1(O)CC(c2ccc(Cl)cc2)=NN1C(=O)c1ccc(Cl)cc1 (stereo not given),-27.7%
11,COc1ccc(C(=O)N/C(=C\c2cccs2)C(=O)N2CCN(C)CC2)cc1OC,-14.2%
12,O=C(O)c1cccc(NC(=S)N/N=C/c2cccnc2)c1,-15.4%
13,O=C(NCc1ccco1)C(Cc1ccccc1)N1C(=O)C2C3C=CC(C3)C2C1=O (stereo not given),1.7%
14,CCn1c(SCC(=O)Nc2nc(-c3ccc(C)cc3)cs2)nnc1-c1ccccc1,31%
15,CCO[C@H]1OC(C(=O)N2CCCCCCC2)=C[C@@H](C)[C@@H]1CCCO,40% (active)
16,CO/N=C/c1ccc(Sc2ccc(C)cc2)c([N+](=O)[O-])c1,7.3%
17,COc1cccc(CNC(=O)CCC(=O)N2CCSc3ccccc32)c1OC,5.1%
18,CCCC(=O)C1=C(O)C(C(=O)OC)C(C)(C)CC1=Nc1cccc([N+](=O)[O-])c1 (stereo not given),-12.8%
19,S=c1sc2c(N3CCN(Cc4ccccc4)CC3)ncnc2n1-c1ccccc1,-6.8%
20,COC(=O)c1cc(=O)n(Cc2ccc3c(c2)OCO3)c(=Nc2ccc(F)cc2)s1,48.7%
21,CC(C)(C)N=C1NN=C(c2cc3ccccc3o2)CS1,-38.4%
22,Cc1nc(NCc2ccco2)c2c3c(sc2n1)CCC3,-54.6%
23,O=C(NC(=O)N1CCCCC1)c1ccccc1,-30.9%
24,CCOc1cc(N2CCOCC2)c(OCC)cc1NC(=O)c1nc2nccc(C)n2n1,-8.4%

row,SMILES,inhibition
1,CC1=NN(c2cccc(C(=O)O)c2)C(=O)/C1=C\C=C/c1ccccc1,58.9% (active)
2,CCOc1ccc(CCNC(=O)COC(=O)C2CCN(S(=O)(=O)c3ccc(C)c(C)c3)CC2)cc1OCC,-4.1%
3,CN1C(=O)SC(Nc2cccc3ccccc23)C1=O (stereo not given),-30.3%
4,Cc1ccc(Cl)cc1N1CCN(Cc2nnnn2Cc2ccco2)CC1,-5.9%
5,COc1ccccc1OC(=O)C1CC(=O)N(c2ccc(Cl)cc2)C1 (stereo not given),-7.8%
6,CC(SCC(=O)O)c1nc2ccccc2[nH]1 (stereo not given),10.8%
7,O=C(Nc1ccccn1)c1ccc(Br)c(S(=O)(=O)N2CCCCC2)c1,-25.4%
8,Cc1ccc(-c2nc(-c3ccccn3)no2)cc1,89.5% (active)
9,CCOC(=O)c1cnn(-c2nc(C)nc3sc4c(c23)CCC4)c1N,-33%
10,Cc1ccc2nc(-c3ccc(NC(=O)c4cccnc4)cc3)oc2c1,58.7% (active)
11,O=c1c(-c2ccc(Cl)cc2)c[nH]n1-c1ccccc1,-5.7%
12,N#Cc1cc(NCC2CCCO2)c([N+](=O)[O-])cc1C#N (stereo not given),-23.8%
13,CC(C)(C)c1ccc(-c2cc(-c3ccccc3O)[nH]n2)cc1,25.5%
14,COC(=O)CSc1ncnc2c1cnn2Cc1ccccc1,13.7%
15,[O-][n+]1c2c(c3c4non(O)c4ccc31)CCCC2,79.7% (active)
16,CC1=CN2C(=N)/C(=C/c3ccc(C)o3)C(=O)N=C2S1,-39.8%
17,Cc1cc(N2CCN(C)CC2)nc2ccc(NC(=O)CCC(=O)NCCC(C)C)cc12,-10.6%
18,CC(=O)OC1C2CCC1C([N+]1(C)CCCCC1)CC2 (stereo not given),-31.7%
19,COc1ccc(C(C(=O)NC2CCCC2)N(C(=O)c2ccoc2C)c2ccc(C)cc2)cc1 (stereo not given),-10.4%
20,Cc1nn(Cc2c(Cl)cccc2Cl)c(C)c1NC(=O)/C=C/c1cnn(C)c1C,99% (active)
21,N#Cc1ccc(N2CCCC2C(=O)O)c([N+](=O)[O-])c1 (stereo not given),6.2%
22,C#CCOC(=O)CCCNc1ccc([N+](=O)[O-])cc1[N+](=O)[O-],-22.8%
23,O=C(CNC(=O)c1cccc(OC(F)F)c1)OCc1cc(=O)n2cc(Br)ccc2n1,4.7%
